Source: PubChem BioAssay (National Center for Advancing Translational Sciences (NCATS))
In the library only some 3.2% were active in any assay of this set; here they are far more common.
FBPA coupling cs: inhibits coupling enzyme system, counter-screen for aldolase hits; coupling enzyme system counterscreen, AmpLite Red fluorescence; activity change, negative = inhibition, % at 58.2 µM, hits read low; 290,000 tested, 0.67% active; in the data active means activity change below about -30%
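Fluorescence at 525 nm excitation and 598 nm emission measured inhibition of the coupled detection system without aldolase. Compounds (at 57.5 uM final) were preincubated 10 min at room temperature with coupling enzyme reagent before a 20 min substrate/AmpLite Red step.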
USP1 inh: USP1/UAF1 (human) deubiquitinase inhibition; 390,000 tested, 0.23% active; O94782; recombinant USP1/UAF1, Ub-Rhodamine cleavage fluorescence; Potency, µM (highest dose often 57.1 µM), for inactives: at the top dose activity change, negative = inhibition, most hits filed as inhibitors; further: potency means the concentration at half of the fitted maximal effect; nearly all actives have a fitted effect of over 60% in size
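1 nM enzyme complex + cpd, 15 min RT; start with Ub-Rho 150nM final; kinetic fluorescence ex 480/em 540, 6 reads q60 s. Buffer 50mM HEPES pH 7.8, 0.5mM EDTA, 0.1 mg/ml BSA, 1mM TCEP, 0.01% Tween-20.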
VDR inh: blocks the human vitamin D receptor | Potency, µM, inactives show max response, negative = inhibition, most hits filed as inhibitors | P11473 | 400,000 tested, 0.93% active | VDR-SRC2-3 peptide fluorescence polarization, 2 h; further: potency means the concentration at half of the fitted maximal effect
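Fluorescence polarization assay measuring small-molecule disruption of VDR binding to the coregulator peptide SRC2-3. Compounds were pin-transferred (23 nl) into the reagent mix and incubated 2 h at room temperature before reading.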
GALK inhibitor: inhibitors of human galactokinase; P51570; Purified GALK, Kinase-Glo residual ATP luminescence; Potency, µM (highest dose often 57.5 µM), for inactives: at the top dose activity change, negative = inhibition, usual class: inhibitors; 270,000 tested, 0.007% active; AID 1868; further: potency means the concentration at half of the fitted maximal effect
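Quantitative HTS: GALK 5 nM, ATP 35 uM, galactose 100 uM, 1 h room temperature, then luciferase-based ATP detection.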
PLK1 PBD block: PLK1 (human) polo-box domain binding inhibition; P53350; 360,000 tested, 2.8% active; Plk1 PBD binding of FITC phosphopeptide, fluorescence polarization; Potency, µM, inactives show max response, negative = inhibition, actives largely listed as inhibitors; further: potency means the concentration at half of the fitted maximal effect; series mostly up to about 57 µM; nearly all actives have a fitted effect of over 65% in size
Target sequence (P53350 whole entry, looked up, the tested form may be a part): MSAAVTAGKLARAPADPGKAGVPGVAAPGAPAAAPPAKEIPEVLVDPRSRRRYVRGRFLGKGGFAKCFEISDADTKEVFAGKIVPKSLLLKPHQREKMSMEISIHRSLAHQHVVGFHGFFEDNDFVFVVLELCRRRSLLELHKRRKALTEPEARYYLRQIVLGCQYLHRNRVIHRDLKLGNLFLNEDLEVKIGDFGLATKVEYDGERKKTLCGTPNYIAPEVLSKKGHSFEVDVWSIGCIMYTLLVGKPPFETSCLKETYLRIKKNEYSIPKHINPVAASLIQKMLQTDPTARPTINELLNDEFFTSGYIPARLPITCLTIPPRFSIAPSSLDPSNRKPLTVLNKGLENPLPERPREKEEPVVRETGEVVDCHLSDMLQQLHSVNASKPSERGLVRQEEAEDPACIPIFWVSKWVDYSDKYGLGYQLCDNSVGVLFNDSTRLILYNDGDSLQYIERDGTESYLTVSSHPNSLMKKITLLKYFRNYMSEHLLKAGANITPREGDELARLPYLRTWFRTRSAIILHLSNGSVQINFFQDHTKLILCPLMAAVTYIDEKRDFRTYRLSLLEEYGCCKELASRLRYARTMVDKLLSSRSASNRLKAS
USP2a block: inhibitors of human ubiquitin-specific protease USP2a; O75604; USP2 core, Ub-CHOP2 coupled fluorogenic reporter, 485/531; Potency, µM (top dose mostly 38.3 µM), without a hit: at the top dose activity change, negative = inhibition, actives largely listed as inhibitors; 330,000 tested, 0.01% active;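 further: potency means the concentration at half of the fitted maximal effect; plate controls were DMSO wells for no effect and full inhibition by NEM control for full effect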
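Cell-free coupled assay: 10nM USP2 core preincubated 30min RT with compound in Tris-HCl pH 8.0/CaCl2/CHAPS buffer, then 25nM Ub-CHOP2 and 25nM reporter substrate; fluorescence (Ex 485/Em 531) read after 60min RT, normalized to NEM inhibition, concentration-response curves fitted.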
* hit, by the source's call; u = inconclusive; x = no result given; ! = a repeat was not active. Unless noted, the call rests on the fitted dose curve; in most records, active means well fitted curve in the direction sought with a large enough effect; inconclusive means small, poorly fitted or top-dose-only effect, or another doubt; inactive means no such curve, though single readings can be large; an effect the other way counts as inactive or inconclusive. Unless noted, on the % scale 0 is the no-effect control and ±100 the full control effect.

SMILES | FBPA coupling cs | USP1 inh | VDR inh | GALK inhibitor | PLK1 PBD block | USP2a block
COc1c(O)ccc2cnn(-c3ccccc3C)c(=O)c12 | -1 | -12% | 5% | 19% | -8% | 7%
O=C(O)CCNc1ccc2c(c1)OCCO2 | -41* | -10% | 14% | -2% | -7% | 9%
Cc1cc(F)ccc1NC(=O)CCc1c(C)nn(-c2ccc(N3CCCCC3)nn2)c1C | 1 | -20% | -28% | 1% | 21µM* | 0%
CCOC(=O)C1=CC[C@@H](c2ccccc2)N(S(=O)(=O)c2ccc(C)cc2)[C@@H]1C#N | x | x | x | x | 15µM* | x
O=C(Nc1cc(Cl)ccc1Oc1ccccc1)c1cnccn1 | 4 | -12% | 20% | 0% | 1% | 1%
CC(C)c1ccc(Nc2nnc(SCC(=O)Nc3ncc(S(=O)(=O)c4ccc([N+](=O)[O-])cc4)s3)s2)cc1 | -3 | -20% | -17% | 0% | 42µM* | -1%
NC(=O)c1sc2nc3c(c(-c4ccco4)c2c1N)CCC3 | -25 | -4% | -7% | 0% | u | 1%
O=C1C(Cl)=C(Nc2ccc3cn[nH]c3c2)C(=O)c2ccccc21 | -36* | 16µM* | u | 4% | 13µM* | -3%
O=C1CN(c2nc(-c3cccs3)nc3sc4c(c23)CCCC4)CCN1 | 0 | -18% | 16% | -3% | 27µM* | 2%
Cc1nn(C(C)C(=O)Nc2ccccc2Cl)c(=O)c2nn(-c3ccccc3)c(C)c12 (stereo unspecified) | x | -11% | -7% | 4% | -7% | 1%
COc1ccc(C)cc1S(=O)(=O)N1CCCCC1 | -2 | 3% | -1% | -1% | -6% | -2%
COc1ccc(CCC(=O)N2c3ccccc3N=C(c3ccc4c(c3)OCO4)C2C(=O)Nc2ccc(OC)cc2)cc1 (stereo unspecified) | x | x | x | x | 9% | x
N=C(N)SCc1nc2ccccc2c(=O)n1-c1ccccc1 | -14 | -15% | u | 0% | 8.4µM*! | -1%
COc1ccc(COc2cccc(C=O)c2)cc1 | x | -29% | -10% | x | -4% | -1%
O=C(c1ccco1)[C@@H]1[C@@H]2C(=O)N(c3ccc(Br)cc3)C(=O)[C@@H]2C2c3ccccc3C=CN21 (stereo partly specified) | -40* | 16µM* | -13% | 1% | u | 4%
N=C(N)n1c(N)nc2ccccc2c1=O | -11 | -16% | -3% | 0% | -1% | -5%
O=c1[nH]c(N2CCCCCC2)nc2ncn(Cc3ccccc3)c12 | 1 | -16% | -18% | 4% | 0% | 0%
O=C(NN(C(=O)C1CC1)c1nc2ccccc2s1)C1CC1 | 5 | -15% | -17% | x | 27µM* | 2%
CC(=O)Nc1ccc(S(=O)(=O)N[C@@H](C)C(=O)N2CCN(c3ccccn3)CC2)cc1 | x | 2% | u | x | 12µM* | x
O=C(CCc1nc2ccccc2s1)NC1CCOC1=O (stereo unspecified) | 0 | -22% | -16% | 0% | 24µM* | 0%
CCOc1ccc(-c2cc(C(=O)NC(C)c3ccccc3)c3ccccc3n2)cc1 (stereo unspecified) | x | -15% | 2% | x | x | x
O=C(NP(=O)(N1CCCC1)N1CCCC1)C1=C(N2CCOCC2)/C(=C/c2cccc([N+](=O)[O-])c2)CC1 | 2 | -16% | -28% | 3% | -11% | -2%
CCOC(=O)C1=C(C)N=c2s/c(=C/c3ccco3)c(=O)n2C1c1cccc(OC)c1 (stereo unspecified) | -2 | u | 16% | -1% | -2% | -10%
CC(=O)N1c2ccc(S(=O)(=O)NCC3CCC(C(=O)N4CCCCC4)CC3)cc2CC1C (stereo unspecified) | 3 | -5% | -9% | -2% | -13% | 1%
COc1ccc(C(C)(C)C)cc1NC(=O)COC(=O)c1ccc([N+](=O)[O-])o1 | -7 | -12% | -27% | 0% | 30µM* | 1%
COCC(C)OC(=O)/C(C#N)=C\c1coc2ccc(C)cc2c1=O (stereo unspecified) | -1 | u | u | -4% | 11µM* | 5%
CCn1c(=O)cc(OCC(=O)N2CCCC2)c2ccccc21 | -2 | -5% | -11% | 2% | 27µM* | -1%
